Test results as given in PubChem BioAssay (NCI).
This is part of a sample that, as a whole, favours compounds with a hit. Of some 83,000 tested, about 20% had one in any assay.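 How to read the values: 0–100, growth inhibition (40 = 60% inhibited); 0, no net growth; -100 to 0, cell death (-40 = 40% of starting cells died; -100 = all dead).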 Activity calls are given as the source filed them. How the source made its calls: active means growth percent below 10; inactive means the rest.

Experiments:
Assay in all cases: NCI-60 one-dose screen, 48 h (100 = growth as untreated, 0 = no growth, -100 = all killed)
Conditions in all cases: 10 µM unless noted
HCT-15 colon = system: HCT-15 colon
HT29 colon = system: HT29 colon
SNB-75 CNS = system: SNB-75 CNS
SNB-19 CNS = system: SNB-19 CNS
U251 CNS = system: U251 CNS
PC-3 prostate = system: PC-3 prostate
SK-MEL-5 melanoma = system: SK-MEL-5 melanoma
UACC-62 melanoma = system: UACC-62 melanoma
LOX IMVI melanoma = system: LOX IMVI melanoma
SK-MEL-28 melanoma = system: SK-MEL-28 melanoma

Measured: growth

COc1ccc(C(=O)/C=C/c2ccc(/C=C/c3cc(OC)c(OC)c(OC)c3)cc2)cc1
inactive: HCT-15 colon 33.6% | HT29 colon 36.2% | SNB-75 CNS 59.8% | SNB-19 CNS 74.4% | U251 CNS 36.3% | PC-3 prostate 52.2% | SK-MEL-5 melanoma 62% | UACC-62 melanoma 53.7% | LOX IMVI melanoma 24.7% | SK-MEL-28 melanoma 84.7%

CSc1nc(-c2cc3ccccc3o2)cc(-c2ccc(Cl)cc2)c1C#N
inactive: HCT-15 colon 31.1% | SNB-19 CNS 55.1% | PC-3 prostate 22.2% | SK-MEL-5 melanoma 55.3% | LOX IMVI melanoma 16.8% | SK-MEL-28 melanoma 65.2%
active: HT29 colon -50.6% | SNB-75 CNS -36% | U251 CNS 6.2% | UACC-62 melanoma -17.1%

CN1C(=O)[C@H]2c3c1cccc3[C@@]13NC(=O)O[C@H]1[C@H](CCC3(C)C)C2(C)C
inactive: HCT-15 colon 93.6% | HT29 colon 100% | SNB-75 CNS 81.1% | SNB-19 CNS 90.7% | U251 CNS 103% | PC-3 prostate 84.6% | SK-MEL-5 melanoma 98.1% | UACC-62 melanoma 85.4% | LOX IMVI melanoma 100% | SK-MEL-28 melanoma 109%

O=[N+]([O-])c1cc(S(=O)(=O)OCC2CO2)ccc1Cl (stereo not given)
inactive: HCT-15 colon 93.4% | HT29 colon 49.7% | SNB-75 CNS 89.9% | SNB-19 CNS 110% | U251 CNS 98.9% | PC-3 prostate 83.7% | SK-MEL-5 melanoma 102% | UACC-62 melanoma 111% | LOX IMVI melanoma 39.1% | SK-MEL-28 melanoma 90.1%

CCOC(=O)c1ccccc1NC(c1ccccc1)c1ccc2cccnc2c1O (stereo not given)
active: SK-MEL-5 melanoma 4.23%
inactive: HCT-15 colon 23% | HT29 colon 39.4% | SNB-75 CNS 52.7% | SNB-19 CNS 30.9% | U251 CNS 17.7% | PC-3 prostate 25.4% | UACC-62 melanoma 12.8% | LOX IMVI melanoma 11.9% | SK-MEL-28 melanoma 38.3%

COC(=O)C(CC(=O)c1ccc(-c2ccccc2)cc1)c1ccccc1 (stereo not given)
active: HT29 colon 6.34%
inactive: HCT-15 colon 31.3% | SNB-75 CNS 72.5% | SNB-19 CNS 75.5% | U251 CNS 71.1% | PC-3 prostate 64.4% | SK-MEL-5 melanoma 45.5% | UACC-62 melanoma 51.3% | LOX IMVI melanoma 44.9% | SK-MEL-28 melanoma 70.9%

NC(=O)NC(=O)/C=C/C(=O)OCCCl
inactive: HCT-15 colon 77.5% | HT29 colon 90% | SNB-75 CNS 80.3% | SNB-19 CNS 101% | U251 CNS 101% | PC-3 prostate 92.1% | SK-MEL-5 melanoma 106% | UACC-62 melanoma 104% | LOX IMVI melanoma 98.6% | SK-MEL-28 melanoma 100%

O=C1NCC(c2cc3ccccc3[nH]c2=O)Nc2ccccc21 (stereo not given)
inactive: HCT-15 colon 106% | HT29 colon 98.3% | SNB-75 CNS 99.6% | SNB-19 CNS 102% | U251 CNS 102% | PC-3 prostate 93.2% | SK-MEL-5 melanoma 97.2% | UACC-62 melanoma 98.3% | LOX IMVI melanoma 98.5% | SK-MEL-28 melanoma 103%

COc1cc(Cn2c(SCC(=O)Nc3ccc(Cl)cc3)nc3ccccc3c2=O)cc(OC)c1OC
inactive: HCT-15 colon 72.8% | HT29 colon 87.4% | SNB-75 CNS 27.1% | SNB-19 CNS 63.9% | U251 CNS 75.4% | PC-3 prostate 65.9% | SK-MEL-5 melanoma 49.8% | UACC-62 melanoma 63.3% | LOX IMVI melanoma 56.1% | SK-MEL-28 melanoma 83.7%

COc1ccc(S(=O)(=O)N2CCN(c3cc4c(cc3F)c(=O)c(C(=O)O)cn4C3CC3)CC2)c(OC)c1
inactive: HCT-15 colon 97.2% | HT29 colon 113% | SNB-75 CNS 85.7% | SNB-19 CNS 89.5% | U251 CNS 102% | PC-3 prostate 99.1% | SK-MEL-5 melanoma 82.6% | UACC-62 melanoma 84.4% | LOX IMVI melanoma 61.7% | SK-MEL-28 melanoma 101%

COc1cc(NCCN=C(N)NC(N)=NC(C)C)c2ncccc2c1
inactive: HCT-15 colon 100% | HT29 colon 61.2% | SNB-75 CNS 63.8% | SNB-19 CNS 84% | U251 CNS 79.7% | PC-3 prostate 73.4% | SK-MEL-5 melanoma 37.2% | UACC-62 melanoma 102% | LOX IMVI melanoma 89.2% | SK-MEL-28 melanoma 86.1%

COc1ccc(Cn2cc(COc3cc(/C=C/C(=O)c4cc(OC)c(OC)c(OC)c4)ccc3OC)nn2)cc1
inactive: HCT-15 colon 38.5% | HT29 colon 13% | SNB-75 CNS 59.8% | SNB-19 CNS 82.6% | U251 CNS 44.6% | PC-3 prostate 44.5% | SK-MEL-5 melanoma 80.2% | UACC-62 melanoma 70.1% | LOX IMVI melanoma 36.4% | SK-MEL-28 melanoma 84.6%

CC/C=C\C[C@H](O)C/C=C1/C(=O)C(Cl)=C[C@@H]1C/C=C\CCCC(=O)OC
inactive: SNB-75 CNS 50%
active: HCT-15 colon -61.5% | HT29 colon -76.7% | SNB-19 CNS -10.9% | U251 CNS -75.7% | PC-3 prostate -33.9% | SK-MEL-5 melanoma -77.7% | UACC-62 melanoma -57% | LOX IMVI melanoma -89.9% | SK-MEL-28 melanoma -2.03%

COc1cc(NCCCN=C(N)NC(N)=NC(C)C)c2ncccc2c1
inactive: HCT-15 colon 89.8% | HT29 colon 58.9% | SNB-75 CNS 75.3% | SNB-19 CNS 77.7% | U251 CNS 70.8% | PC-3 prostate 45% | SK-MEL-5 melanoma 27% | UACC-62 melanoma 90.1% | LOX IMVI melanoma 80.8% | SK-MEL-28 melanoma 84.4%

COc1ccc(/C=C/C(=O)OCC(=O)NNC(=O)c2ccccc2)cc1OC
inactive: HCT-15 colon 108% | HT29 colon 105% | SNB-75 CNS 78.2% | SNB-19 CNS 111% | U251 CNS 97% | PC-3 prostate 97.3% | SK-MEL-5 melanoma 97.8% | UACC-62 melanoma 98.4% | LOX IMVI melanoma 87.1% | SK-MEL-28 melanoma 125%

CC(C)CCC[C@@H](C)[C@H]1CC[C@H]2[C@@H]3CC[C@H]4C/C(=N/O)CC[C@]4(C)[C@H]3CC[C@]12C
inactive: HCT-15 colon 111% | HT29 colon 105% | SNB-75 CNS 96.9% | SNB-19 CNS 104% | U251 CNS 96.6% | PC-3 prostate 83.4% | SK-MEL-5 melanoma 98.3% | UACC-62 melanoma 98.6% | LOX IMVI melanoma 96.6% | SK-MEL-28 melanoma 116%

Cc1c(C2=NNC(c3ccc4c(c3)OCO4)C2)[n+]([O-])c2ccccc2[n+]1[O-] (stereo not given)
inactive: HCT-15 colon 103% | HT29 colon 110% | SNB-75 CNS 88.9% | SNB-19 CNS 103% | U251 CNS 110% | PC-3 prostate 96% | SK-MEL-5 melanoma 97.9% | UACC-62 melanoma 118% | LOX IMVI melanoma 96.1% | SK-MEL-28 melanoma 113%

COc1ccc(C(=O)/C=C/c2cc(C(=O)c3cc(OC)c(OC)c(OC)c3)ccc2OC)cc1
inactive: HCT-15 colon 29.2% | HT29 colon 27.7% | SNB-75 CNS 66.7% | SNB-19 CNS 53.6% | U251 CNS 52.4% | PC-3 prostate 44.5% | SK-MEL-5 melanoma 54.4% | UACC-62 melanoma 33.1% | LOX IMVI melanoma 27.4% | SK-MEL-28 melanoma 35.1%

CCN(Cc1ccc(CN(CC)C(=O)C(Br)Br)cc1)C(=O)C(Br)Br
inactive: HCT-15 colon 24.5% | SNB-75 CNS 54.9% | SNB-19 CNS 60.8% | PC-3 prostate 41.3% | SK-MEL-5 melanoma 12.3% | UACC-62 melanoma 18.2% | LOX IMVI melanoma 37.1% | SK-MEL-28 melanoma 36.7%
active: HT29 colon 6.76% | U251 CNS -9.38%

COc1cccc2cc(-c3cc4ccccc4[nH]3)c(=NC(=O)c3ccc(Cl)cc3)oc12
active: SNB-75 CNS 5.92%
inactive: HCT-15 colon 43.3% | HT29 colon 64.4% | SNB-19 CNS 53.5% | U251 CNS 43.9% | PC-3 prostate 38.5% | SK-MEL-5 melanoma 81.7% | UACC-62 melanoma 73.8% | LOX IMVI melanoma 75.5% | SK-MEL-28 melanoma 82.2%

O=C(Nc1ccc(OCc2nnc(-c3ccc(Cl)cc3)o2)c(F)c1)Nc1ccc(Cl)c(Cl)c1
active: SNB-75 CNS 6.81%
inactive: HCT-15 colon 48.4% | HT29 colon 32.8% | SNB-19 CNS 71.8% | U251 CNS 46.8% | PC-3 prostate 44.4% | SK-MEL-5 melanoma 75.6% | UACC-62 melanoma 60.9% | LOX IMVI melanoma 24.5% | SK-MEL-28 melanoma 61.5%

CCC1CCc2nc3sc(C(=O)Nc4cccc(C)c4)c(N)c3cc2C1 (stereo not given)
inactive: HCT-15 colon 43.7% | HT29 colon 47.6% | SNB-75 CNS 71.2% | SNB-19 CNS 86% | U251 CNS 66.6% | PC-3 prostate 66.7% | SK-MEL-5 melanoma 54.5% | UACC-62 melanoma 49.2% | LOX IMVI melanoma 72.7% | SK-MEL-28 melanoma 69.7%

Cc1cccc(-n2c(C)nc3ccc(NC(=O)NCCCl)cc3c2=O)c1
inactive: HCT-15 colon 93.8% | HT29 colon 106% | SNB-75 CNS 77.5% | SNB-19 CNS 101% | U251 CNS 100% | PC-3 prostate 93.5% | SK-MEL-5 melanoma 102% | UACC-62 melanoma 103% | LOX IMVI melanoma 95.6% | SK-MEL-28 melanoma 113%

O=C1CCCCN1CCCCC#Cc1ccccc1C#Cc1ccc([N+](=O)[O-])cc1
active: SK-MEL-5 melanoma 3.34% | LOX IMVI melanoma 6.11%
inactive: HCT-15 colon 17.4% | HT29 colon 28.4% | SNB-75 CNS 66.1% | SNB-19 CNS 70.2% | U251 CNS 28% | PC-3 prostate 31.9% | UACC-62 melanoma 25.8% | SK-MEL-28 melanoma 46.1%

COc1ccc([N+](=O)[O-])c(/C=C/C(=O)c2ccccn2)c1
inactive: HCT-15 colon 57.5% | HT29 colon 58.8% | SNB-75 CNS 67.2% | SNB-19 CNS 97.6% | U251 CNS 42.2% | PC-3 prostate 82.1% | SK-MEL-5 melanoma 90% | UACC-62 melanoma 94.7% | LOX IMVI melanoma 41% | SK-MEL-28 melanoma 100%

O=S(=O)(NCCNc1cc(-c2cn(-c3ccccc3)nc2-c2ccccc2)ccn1)c1cccc2ccccc12
inactive: HCT-15 colon 43.4% | HT29 colon 23.6% | SNB-75 CNS 59% | SNB-19 CNS 67% | U251 CNS 53.3% | PC-3 prostate 15.3% | SK-MEL-5 melanoma 26.5% | UACC-62 melanoma 56.5% | LOX IMVI melanoma 45.8% | SK-MEL-28 melanoma 62.9%
